Here are results for 40 compounds from PubChem BioAssay (EPA / NIEHS).

Calls of active or inactive are those of the source. Rule for the calls: active = hit-call score of the fitted dose curve at least 0.9, where 1 is the maximum; inactive = score below 0.9.

Read-out in this experiment: Interleukin-8 (IL8), CXCL8 (gene 3576)
Description: BSK_3C_IL8: BioMAP Diversity Plus: 3C Assay for Interleukin-8 (IL8) Biomarker Activity (AID 2283020). Conditions: primary human endothelial cells (HUVEC); actives raise or lower the signal. As to the method: BSK_3C is a cell-based, multiplexed-readout assay that uses umbilical vein endothelium, a human vascular primary cell, with measurements taken at 24 hours after chemical dosing in a 96-well plate.BSK_3C_IL8 is an assay component measured in the BSK_3C assay. It measures IL-8 antibody related to regulation of gene expression using ELISA technology.Data from the assay component BSK_3C_IL8 was analyzed into 1 assay endpoint. This assay endpoint, BSK_3C_IL8, was analyzed with bidirectional fitting relative to DMSO as the negative control and baseline of activity. Using a type of binding reporter, gain or loss-of-signal activity can be used to understand changes in the signaling as they relate to the gene CXCL8. Furthermore, this assay endpoint can be referred to as a primary readout, because this assay has produced multiple assay endpoints where this one serves a signaling function. To generalize the intended target to other relatable targets, this assay endpoint is annotated to the cytokine intended target family, where the subfamily is interleukins.
The levels of cell surface (or secreted, indicated by the prefix "s") biomarker endpoints were measured by ELISA. Overt cytotoxicity to cells in confluent adherent cultures (all systems other than the BT system) was assessed by measuring total protein levels using sulforhodamine B (SRB) staining in parallel cultures at the time of biomarker measurements, indicated as SRB endpoints. For proliferation assays for adherent cell types, individual cell types are cultured at sub-confluence and relative cell numbers quantified by SRB staining at time points optimized for each system (48 h: 3C and CASM3C systems; 72 h: BT and HDF3CGF systems; 96 h: SAg system). SRB was performed by staining cells with 0.1% SRB after fixation with 10% TCA and reading wells at 560 nm.Viability and proliferation of PBMC (T cells) was quantified by Alamar Blue reduction for the SAg and BT systems. For PBMC viability (referred to as PBMC Cytotoxicity within the assay endpoint names), cells were plated (75,000/well in a 96-well plate) and then chemical samples added for 1 h before addition of activators, SEB and TSST-1 (20 ng/mL final concentration each). Cells were incubated for 90 h. Then, Alamar Blue (20 uL/well) (Invitrogen, Cat DAL1100) was added for 6 h, and the plates were read with a fluorescence microplate reader at 546/580 nm (excitation/emission). For PBMC proliferation, cells were plated and activated as above but incubated for only 16 h prior to addition of Alamar Blue. Plates were read after 6 h.
In the case of `Nc1ccc2c(c1)C(=O)c1ccccc1C2=O`, the result was inactive.
Still for that read-out and setting: to `Clc1cc(Cl)c(Cl)cc1Cl` belongs “inactive”.
For the compound `FC(F)(F)C(F)(F)C(F)(F)C(F)(F)C(F)(F)C(F)(F)CCI`, the outcome was inactive.
Same read-out and setting: to `COCCOC[C@H](CC1(C(=O)NC2CCC(C(=O)O)CC2)CCCC1)C(=O)Oc1ccc2c(c1)CCC2` (stereo not given in full) belongs “inactive”; to `CCCCCCCCCCO`, “inactive”; to `O=c1[nH]cc(F)c(=O)[nH]1`, “inactive”.
With `CCCCC(CC)COC(=O)CC(C(=O)OCC(CC)CCCC)S(=O)(=O)O` (stereo not given), the AC50 (in general, the concentration giving half of the maximal activity seen) is 30.6 µM (active).
With `O=C(N[C@@H](Cc1ccccc1)[C@@H](O)C(=O)N1C[C@@H](O)[C@@H](O)C1)c1cc2cc(Cl)ccc2[nH]1`, the outcome was inactive.
Still for that read-out and setting: to `CC(C)(C)c1cc(O)c(C(C)(C)C)cc1O` belongs “inactive”; to `COCCOCCOC`, “inactive”.
For the compound `CCCCCCCCCCCCCCCCCC(=O)O`, the outcome was inactive.
On the same count and under the same terms, to `Cc1ccc(C(C)C)c(O)c1` belongs “inactive”; to `CCCCN(CCCC)CCCC`, “inactive”.
Same read-out and setting: to `Cc1ccccc1Cl` belongs “inactive”.
On to `Cc1oc(-c2ccccc2)nc1CCOc1cccc2c1ccn2CCC(=O)O`, for which the outcome was inactive.
Still for that read-out and setting: to `CC(CO)OC(C)CO` (stereo not given) (tested in a mixture with another compound) belongs “inactive”; to `Cc1ccc2ncccc2c1`, “inactive”.
On the same count and under the same terms, to `Cc1ccc(N(C)C)cc1` belongs “inactive”.
On the same count and under the same terms, to `CCNc1cccc(C)c1` belongs “inactive”.
Consider `Cc1nc(C)nc(N2C[C@@H](C)N(c3ccnc([C@@H](C)O)n3)[C@@H](C)C2)n1`, for which the result was inactive.
On the same count and under the same terms, to `CC(C)c1ccc(C(=O)N=C(N)N)cc1S(C)(=O)=O` belongs “inactive”; to `CCOC(=O)CCC(=O)OCC`, “inactive”.
On the same count and under the same terms, to `O=C(O)CCCCC(=O)O` belongs “inactive”; to `COc1cc(S(=O)(=O)O)c(C)cc1N=Nc1c(O)ccc2cc(S(=O)(=O)O)ccc12`, “inactive”.
On the same count and under the same terms, to `c1cc(-c2ccncc2)ccn1` belongs “inactive”.
As to `O=c1c(O)c(-c2ccc(O)c(O)c2)oc2cc(O)cc(O)c12`, the AC50 is 14.5 µM (active).
For `COc1cc(C=O)ccc1O`, the outcome was inactive.
Still for that read-out and setting: to `CCCCOC(=O)CCCCCCCCC(=O)OCCCC` belongs “inactive”; to `Cc1ccc(C)c(C)c1`, “inactive”.
On the same count and under the same terms, to `CC1(C)NC(=O)NC1=O` belongs “inactive”.
For `CCCc1cc(=O)[nH]c(=S)[nH]1`, the outcome was inactive.
For `CCOC(=O)C(C)(C)Oc1ccc(Cl)cc1`, the outcome was inactive.
On to `Nc1ccccc1N`, for which the result was inactive.
The same measure, in the same setting: to `C=CCc1ccc(O)c(OC)c1` belongs “inactive”; to `CC(=O)C(C)=CC1C(C)=CCCC1(C)C` (stereo not given), “inactive”.
On the same count and under the same terms, to `CC=Cc1ccc(O)c(OC)c1` belongs “inactive”.
Same read-out and setting: to `O=C(O)Cc1ccccc1Nc1c(Cl)cccc1Cl` belongs “inactive”; to `CNC(=O)[C@H]1O[C@@H](n2cnc3c(NCc4cc(Cl)ccc4OCc4cc(C)no4)ncnc32)[C@H](O)[C@@H]1N`, “inactive”.
Regarding `C=CCOC(=O)c1ccccc1C(=O)OCC=C`, the result was inactive.
The same measure, in the same setting: to `Cc1cc(NC(=O)C(=O)O)cc(C)c1Oc1ccc(O)c2c1CCC2` belongs “inactive”.
